# pKd: −log10 of the molar value.
# Experiments:
# PIK4CB = test system: T1, PIK4CB
# T1 construct: gene PI4KB
# PKAC-alpha = test system: T2, PKAC-alpha
# T2 construct: gene PRKACA
# PKAC-beta = test system: T3, PKAC-beta
# T3 construct: gene PRKACB
# 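Further: kd values determined as follow-up on hits from a single-replicate KINOMEscan panel screen.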
smiles,measurement,setting,value
CSc1nn2c(=O)cc(N3CCOCC3)nc2n1Cc1cccc(Cl)c1Cl [GSK2347225],pKd,PIK3CD,6.62
CC(C)(C)c1ccc(-n2cnc3c(N)ncnc32)cc1 [SKF-97263],pKd,PIK3CG,5.62
O=C(Nc1ccccc1F)NC1CCN(c2ccnc(Nc3ccc(F)cc3)n2)C1 (stereo not drawn) [GSK1379722],pKd,PIK4CB,< 5.00
O=C(c1ccc(-c2cc(-c3c[nH]nc3-c3ccccn3)ccn2)cc1)N1CCCC1 [GW792479],pKd,PIM1,< 5.00
CNc1nccc(-c2c(-c3ccc(F)cc3)ncn2CCCN2CCOCC2)n1 [SB-222516],pKd,PIM3,< 5.00
Nc1nc(-c2ccccn2)c(-c2ccnc3ccccc23)s1 [GW548057],pKd,PIP5K1C,< 5.00
COc1cc2c(Nc3cccc(NC(=O)c4ccccc4)c3)ncnc2cc1OCCCN1CCOCC1 [GSK223810],pKd,PKAC-alpha,< 5.00
C[C@@H]1CCN(C(=O)CO)C[C@@H]1N(C)c1ncnc2[nH]ccc12,pKd,PKAC-beta,< 5.00
same,pKd,PKMYT1,< 5.00

# Source: paper PMC5540273 (PLoS ONE, 2017)
